Bioassay records from PubChem.
Shown are actives, neighbours in structure and some others; about 6.3% of the full set was active somewhere.
tim23-1 inh – inhibits growth of tim23-1 mutant yeast; S. cerevisiae tim23-1 growth, BacTiter-Glo luminescence, 24 h; inhibition, % at 20 µM; actives 1.3% (n = 330,000);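 active means growth inhibition of the mutant yeast at or above 50%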;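 further: temperature-sensitive mutant grown at 25 °C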
tim10-1 inh – growth inhibitors of tim10-1 mutant yeast | S. cerevisiae tim10-1 ts strain growth, BacTiter-Glo, 24 h | inhibition, % at 20 µM | actives 2.2% (n = 330,000) | AID 463190;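 active means inhibition of at least 40%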;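 further: mutant grown at 25 °C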
Mdm2-MdmX inh – human Mdm2/MdmX binding inhibition; SaOS-2 split-luciferase Mdm2/MdmX complementation, luminescence; inhibition, % at 8 µM; O15151+Q00987; actives 3% (n = 330,000);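 active means inhibition of at least 50% at 8 µM in the primary screen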
MPTP inh – inhibitors of mitochondrial permeability transition pore; isolated mouse mitochondria, Ca2+ swelling absorbance, 30 min; inhibition, % at 10 µM; actives 1.4% (n = 360,000); AID 602449;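 active means inhibition of 50% or more, scaled per plate between neutral and stimulator controls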
TIM10 inh – TIM10 yeast growth inhibition | S. cerevisiae TIM10 strain growth, BacTiter-Glo luminescence, 24 h | inhibition, % at 10 µM | actives 1.4% (n = 330,000) | AID 463195;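 active means inhibition of 40% or more at the single tested concentration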;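 further: wild-type TIM10 isogenic control strain grown at permissive 25 °C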
Rh123 counter – Rhodamine 123 counter-screen of mitochondrial pore hits | shares compounds with MPTP inh | isolated mitochondria, membrane potential, Rhodamine 123 fluorescence | inhibition, % at 10 µM | actives 78% (n = 5,000); in the data active means inhibition above about 22%
MPTP swell DR – dose response confirmation of mitochondrial permeability transition pore inhibitors. actives 58% (n = 780). isolated mitochondria swelling, absorbance. shares compounds with MPTP inh. IC50, µM; in the data active means IC50 below about 20 µM
MPTP cs DR – counter-screen for mitochondrial permeability transition pore inhibitors, dose response; shares compounds with MPTP inh; isolated mitochondria counterscreen, fluorescence read-out; IC50, µM; actives 49% (n = 780); in the data active means IC50 below about 80 µM
Numbers stand for hits; – = inactive; · = no result shown.

SMILES | tim23-1 inh | tim10-1 inh | Mdm2-MdmX inh | MPTP inh | TIM10 inh | Rh123 counter | others
Cc1ccc(C)c(NC(=O)CCC(=O)N/N=C/c2ccc[nH]2)c1 | – | – | – | – | – | ·
CCCCNc1nc(NCc2ccccc2)nc2ccccc12 | · | · | · | 78 | · | 118
CC(C)OC(=O)NCCOC(=O)Nc1cccc(Cl)c1 | – | – | – | 100 | – | 93
CCOC(=O)N1c2ccccc2Sc2ccccc21 | – | – | – | – | – | ·
Oc1ccc(Cl)cc1CNc1ccccn1 | – | – | – | – | – | ·
CC1=C(C(=O)N2CCCCCC2)CC(CC(=O)NC(c2ccccc2)c2ccccc2)C(=O)N1Cc1ccccc1 (configuration not stated) | · | · | · | – | · | ·
CN(C)Cc1ccccc1Sc1cccc2ccccc12 | · | · | · | 66 | · | – | MPTP swell DR=11;MPTP cs DR=61
O=C(NCc1ccco1)c1ccc(OC2CCN(Cc3ccccn3)CC2)cc1 | · | · | · | – | · | ·
CCOC(=O)C(=N/O)/C(C)=N/NC(=O)C(=O)Nc1ccc(Cl)cc1 | – | – | – | 82 | – | 69
O=[N+]([O-])c1ccc(O)c(C(C#Cc2ccccc2)N2CCOCC2)c1 (configuration not stated) | – | – | – | 68 | – | 87
O=C(Nc1ccc(OC(F)(F)F)cc1)N1CCc2nc(NCc3cccc(Oc4ccccc4)c3)ncc2C1 | · | · | · | 92 | · | 96
O=C1CN(C(=O)CSc2nc3cc(Cl)ccc3c(=O)n2Cc2ccccc2)c2ccccc2N1 | – | – | – | – | – | ·
Cc1ccc2[nH]c(C(=O)N/N=C/c3ccc([N+](=O)[O-])cc3)c(C)c2c1 | – | – | – | 51 | – | 74
Cc1ccccc1COc1ccc(/C=C(\C#N)C(N)=O)cc1 | – | – | – | – | – | ·
N#CNC(=Nc1cccc(F)c1)SCc1ccccc1F | – | – | – | 77 | – | 91
Cc1ccc2[nH]c(O)c(N=Nc3ccccc3C)c2c1 | – | – | – | 66 | – | – | MPTP swell DR=–;MPTP cs DR=–
CCOC(=O)NC(=O)/C(C#N)=N\Nc1ccc(Cl)cc1 | – | – | – | 90 | – | 95
O=C(NCc1ccco1)c1ccc(S(=O)(=O)N2CCCCC2)cc1 | – | – | – | – | – | ·
CN1Cc2c(N3CCOCC3)nc3sc(C#N)c(N)c3c2CC1(C)C | – | – | – | – | – | ·
CN1CCN(C(=O)c2ccc3c(c2)N(Cc2cccc(Cl)c2)C(=O)c2ccccc2S3(=O)=O)CC1 | – | – | – | – | – | ·
O=C(CN1CCN(Cc2ccc(Cl)cc2)C1=O)NCCCN1CCN(c2ccc(F)cc2)CC1 | – | – | – | 69 | – | – | MPTP swell DR=11;MPTP cs DR=12
O=C(NCCN1C(=O)S/C(=C\c2ccc(Cl)c(Cl)c2)C1=O)C1COc2ccccc2O1 (configuration not stated) | – | – | – | 99 | – | 92
CC1CCN(CC(O)Cn2c3ccccc3c3ccccc32)CC1 (configuration not stated) | – | – | – | – | – | ·
CN1C(C(=O)Nc2ccc(OC(F)(F)F)cc2)=CC(c2ccc3c(c2)OCO3)=NS1(=O)=O | – | – | – | 90 | – | 78
COc1ccc2sc(N(CCCN(C)C)C(=O)c3ccc(S(=O)(=O)N(C)Cc4ccccc4)cc3)nc2c1 | – | – | – | 78 | – | – | MPTP swell DR=8.1
SMILES | tim23-1 inh | tim10-1 inh | Mdm2-MdmX inh | MPTP inh | TIM10 inh | Rh123 counter | others
O=C(Nc1ccc(F)c(Cl)c1)c1cc(C2CCCN(S(=O)(=O)c3cccc4cccnc34)C2)on1 (configuration not stated) | · | · | · | – | · | ·
O=C(N/N=C/c1cc(Br)ccc1O)Nc1ccccc1 | – | – | – | 99 | – | 65
CCc1nnc(NC(=O)CSc2nnc(-c3ccncc3)n2C)s1 | – | – | – | – | – | ·
CCOc1cc(CNCCO)cc(Br)c1OCc1ccccc1 | – | – | – | 89 | – | – | MPTP swell DR=5.5;MPTP cs DR=19
CCOC(=O)C1(CCOC)CCN(C/C=C/c2ccccc2OC)CC1 | · | · | · | 90 | · | 49
CCCCNC(=O)C[C@@H]1C[C@@]2(C(=O)OCC)CCCC=C2N(CCC2=CCCCC2)C1=O | · | · | · | – | · | ·
Cc1cccc(/C=N\NC(=O)c2ccc(Cl)cc2)c1O | – | – | – | 74 | – | 80
CC1=C(C(=O)N2CCCCCC2)CC(CC(=O)NCCCN(C)C)C(=O)N1CCCN1CCCC1=O (configuration not stated) | · | · | · | – | · | ·
COc1ccccc1-c1csc2ncnc(Sc3nnnn3C)c12 | – | – | – | – | – | ·
O=C(NCCN1C(=O)S/C(=C\c2ccc(Cl)c(Cl)c2)C1=O)c1ccc2c(c1)C(=O)N(Cc1ccncc1)C2=O | – | – | – | 56 | – | 20
O=C(NC(=S)NN1CCCCC1c1cccnc1)c1ccc(Cl)cc1Cl (configuration not stated) | – | – | – | 52 | – | 65
CCCCN(C)c1c(C)nc2ccc(C(=O)NCCOc3ccc(OC)cc3)cn12 | · | · | · | 96 | · | 78
NS(=O)(=O)c1ccc(CNC(=O)c2cc(-c3cccnc3)nc3ccc(Cl)cc23)cc1 | – | – | – | – | – | ·
O=C(CSc1nc2ccccc2c(=O)n1-c1ccccc1)N1CCc2ccccc2C1 | – | – | – | 84 | – | 75
CCC(=O)Nc1ccc(S(=O)(=O)NC[C@H]2O[C@@H](n3cnc4c(=O)[nH]c(N)nc43)[C@H](O)[C@@H]2O)cc1 | · | · | · | – | · | ·
Cc1cc2nc(-c3ccc(SCc4ccc(C#N)cc4)nc3)[nH]c2cc1C | – | – | – | 67 | – | 66
COc1ccc(-c2noc(CCC(=O)Nc3cccnc3)n2)cc1 | – | – | – | – | – | ·
CCC(=O)c1ccc(O)c(OC)c1 | – | – | – | – | – | ·
COC(=O)C1(C(=O)OC)c2ncccc2N(S(=O)(=O)c2ccc(C)cc2)C1CC(=O)c1ccccc1 (configuration not stated) | · | · | · | – | · | ·
O=C1NC(Cc2ccccc2)c2nc3ccc(F)cc3c(=O)n2-c2ncccc21 (configuration not stated) | · | · | · | – | · | ·
CCOC(=O)C1=C(N)OC2=C(C(=O)CC(C)(C)C2)C1c1ccoc1 (configuration not stated) | – | – | – | – | – | ·
Cc1ccc(C(O)c2ncc(-c3ccccc3Cl)[nH]2)cc1F (configuration not stated) | · | · | · | – | · | ·
Cc1ccc(S(=O)(=O)NCc2ccncc2)c(C)c1C | – | – | – | 95 | – | 91
Cc1cc(C)c2cccc(N)c2n1 | – | – | – | – | – | ·
